Measurements reported in the supplement of paper PMC4466140.

Columns and labels:
Test in all cases: SPOT peptide array binding signal intensity (averaged, normalized) (arbitrary units (background-subtracted, floor 0; scale differs between SH3 domains)); higher = stronger binding of the SH3 domain to the peptide
AgAbp1 = target: AgAbp1
In short: (§1)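 Four yeast species supplied the SH3 domains, which were expressed as GST fusions in E. coli BL21(DE3) and purified on glutathione Sepharose. Incubation with cellulose membranes carrying synthetic 15-mer peptides, cysteines exchanged for serines, ran overnight at 4°C at 10 μg/ml in TBS-based blocking buffer. Binding signal is reported as normalized, background-subtracted spot intensity averaged over replicates, in arbitrary units not shared between domains.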

AgBbc1 = target: AgBbc1
In short: as §1

AgBem1-D1 = target: AgBem1-D1
In short: as §1

AgBzz1-D1 = target: AgBzz1-D1
In short: as §1

AgBzz1-D2 = target: AgBzz1-D2
In short: as §1

AgCyk3 = target: AgCyk3
In short: as §1

AgFus1 = target: AgFus1
In short: as §1

AgHof1 = target: AgHof1
In short: as §1

AgHse1 = target: AgHse1
In short: as §1

AgLsb1 = target: AgLsb1
In short: as §1

AgLsb4 = target: AgLsb4
In short: as §1

AgMyo5 = target: AgMyo5
In short: as §1

AgNbp2 = target: AgNbp2
In short: as §1

AgRvs167 = target: AgRvs167
In short: as §1

AgSho1 = target: AgSho1
In short: as §1

AgSla1-D1-D2 = target: AgSla1-D1-D2
In short: as §1

AgSla1-D3 = target: AgSla1-D3
In short: as §1

CaAbp1-D1 = target: CaAbp1-D1
In short: as §1

CaAbp1-D2 = target: CaAbp1-D2
In short: as §1

CaBbc1 = target: CaBbc1
In short: as §1

CaBem1-D1 = target: CaBem1-D1
In short: as §1

CaBzz1-D1 = target: CaBzz1-D1
In short: as §1

CaBzz1-D2 = target: CaBzz1-D2
In short: as §1

CaCyk3 = target: CaCyk3
In short: as §1

CaFus1 = target: CaFus1
In short: as §1

CaHof1 = target: CaHof1
In short: as §1

CaHse1 = target: CaHse1
In short: as §1

CaLsb1 = target: CaLsb1
In short: as §1

CaLsb4 = target: CaLsb4
In short: as §1

CaMyo5 = target: CaMyo5
In short: as §1

CaNbp2 = target: CaNbp2
In short: as §1

CaRvs167 = target: CaRvs167
In short: as §1

CaRvs167-3 = target: CaRvs167-3
In short: as §1

CaSho1 = target: CaSho1
In short: as §1

CaSla1-D1-D2 = target: CaSla1-D1-D2
In short: as §1

CaSla1-D3 = target: CaSla1-D3
In short: as §1

ScAbp1 = target: ScAbp1
In short: as §1

ScBbc1 = target: ScBbc1
In short: as §1

ScBem1-D1 = target: ScBem1-D1
In short: as §1

ScBzz1-D1 = target: ScBzz1-D1
In short: as §1

ScBzz1-D2 = target: ScBzz1-D2
In short: as §1

ScCyk3 = target: ScCyk3
In short: as §1

ScFus1 = target: ScFus1
In short: as §1

ScHof1 = target: ScHof1
In short: as §1

ScHse1 = target: ScHse1
In short: as §1

ScLsb1 = target: ScLsb1
In short: as §1

ScLsb2 = target: ScLsb2
In short: as §1

ScLsb3 = target: ScLsb3
In short: as §1

ScLsb4 = target: ScLsb4
In short: as §1

ScMyo3 = target: ScMyo3
In short: as §1

ScMyo5 = target: ScMyo5
In short: as §1

ScNbp2 = target: ScNbp2
In short: as §1

ScPex13 = target: ScPex13
In short: as §1

ScRvs167 = target: ScRvs167
In short: as §1

ScSho1 = target: ScSho1
In short: as §1

ScSla1-D1-D2 = target: ScSla1-D1-D2
In short: as §1

ScSla1-D3 = target: ScSla1-D3
In short: as §1

SpAbp1-D1 = target: SpAbp1-D1
In short: as §1

SpBbc1 = target: SpBbc1
In short: as §1

SpBzz1-D1 = target: SpBzz1-D1
In short: as §1

SpBzz1-D2 = target: SpBzz1-D2
In short: as §1

SpCyk3 = target: SpCyk3
In short: as §1

SpHof1 = target: SpHof1
In short: as §1

SpHof1-2 = target: SpHof1-2
In short: as §1

SpHof1-3 = target: SpHof1-3
In short: as §1

SpHse1 = target: SpHse1
In short: as §1

SpLsb1 = target: SpLsb1
In short: as §1

SpLsb4 = target: SpLsb4
In short: as §1

SpMyo1 = target: SpMyo1
In short: as §1

SpNbp2 = target: SpNbp2
In short: as §1

SpPex13 = target: SpPex13
In short: as §1

SpRvs167 = target: SpRvs167
In short: as §1

SpSla1-D1-D2 = target: SpSla1-D1-D2
In short: as §1

SpSla1-D3 = target: SpSla1-D3
In short: as §1

Binder: RSLRKRPTSPSISGS
- SPOT peptide array binding signal intensity (AgAbp1): 197
- SPOT peptide array binding signal intensity (AgBbc1): 232
- SPOT peptide array binding signal intensity (AgBem1-D1): 118
- SPOT peptide array binding signal intensity (AgBzz1-D1): 62.5
- SPOT peptide array binding signal intensity (AgBzz1-D2): 63
- SPOT peptide array binding signal intensity (AgCyk3): 23
- SPOT peptide array binding signal intensity (AgFus1): 464
- SPOT peptide array binding signal intensity (AgHof1): 77
- SPOT peptide array binding signal intensity (AgHse1): 1610
- SPOT peptide array binding signal intensity (AgLsb1): 7
- SPOT peptide array binding signal intensity (AgLsb4): 326
- SPOT peptide array binding signal intensity (AgMyo5): 1
- SPOT peptide array binding signal intensity (AgNbp2): 724
- SPOT peptide array binding signal intensity (AgRvs167): 9.67
- SPOT peptide array binding signal intensity (AgSho1): 80.5
- SPOT peptide array binding signal intensity (AgSla1-D1-D2): 698
- SPOT peptide array binding signal intensity (AgSla1-D3): 3.5
- SPOT peptide array binding signal intensity (CaAbp1-D1): 1720
- SPOT peptide array binding signal intensity (CaAbp1-D2): 1730
- SPOT peptide array binding signal intensity (CaBbc1): 522
- SPOT peptide array binding signal intensity (CaBem1-D1): 57.5
- SPOT peptide array binding signal intensity (CaBzz1-D1): 86
- SPOT peptide array binding signal intensity (CaBzz1-D2): 94.5
- SPOT peptide array binding signal intensity (CaCyk3): 201
- SPOT peptide array binding signal intensity (CaFus1): 985
- SPOT peptide array binding signal intensity (CaHof1): 0.75
- SPOT peptide array binding signal intensity (CaHse1): 204
- SPOT peptide array binding signal intensity (CaLsb1): ≤ 0
- SPOT peptide array binding signal intensity (CaLsb4): 338
- SPOT peptide array binding signal intensity (CaMyo5): 6
- SPOT peptide array binding signal intensity (CaNbp2): 1160
- SPOT peptide array binding signal intensity (CaRvs167): 27.5
- SPOT peptide array binding signal intensity (CaRvs167-3): 210
- SPOT peptide array binding signal intensity (CaSho1): 972
- SPOT peptide array binding signal intensity (CaSla1-D1-D2): 226
- SPOT peptide array binding signal intensity (CaSla1-D3): 1.5
- SPOT peptide array binding signal intensity (ScAbp1): 65
- SPOT peptide array binding signal intensity (ScBbc1): 94
- SPOT peptide array binding signal intensity (ScBem1-D1): 50.5
- SPOT peptide array binding signal intensity (ScBzz1-D1): 26.5
- SPOT peptide array binding signal intensity (ScBzz1-D2): 28
- SPOT peptide array binding signal intensity (ScCyk3): 294
- SPOT peptide array binding signal intensity (ScFus1): 488
- SPOT peptide array binding signal intensity (ScHof1): 1
- SPOT peptide array binding signal intensity (ScHse1): 1770
- SPOT peptide array binding signal intensity (ScLsb1): 54
- SPOT peptide array binding signal intensity (ScLsb2): 20
- SPOT peptide array binding signal intensity (ScLsb3): 1330
- SPOT peptide array binding signal intensity (ScLsb4): 27.5
- SPOT peptide array binding signal intensity (ScMyo3): 11
- SPOT peptide array binding signal intensity (ScMyo5): 3
- SPOT peptide array binding signal intensity (ScNbp2): 1530
- SPOT peptide array binding signal intensity (ScPex13): 3
- SPOT peptide array binding signal intensity (ScRvs167): 75.5
- SPOT peptide array binding signal intensity (ScSho1): 959
- SPOT peptide array binding signal intensity (ScSla1-D1-D2): 607
- SPOT peptide array binding signal intensity (ScSla1-D3): 30
- SPOT peptide array binding signal intensity (SpAbp1-D1): 477
- SPOT peptide array binding signal intensity (SpBbc1): 8
- SPOT peptide array binding signal intensity (SpBzz1-D1): 249

Binder: SRSKPLPLTPNSKYN
- SPOT peptide array binding signal intensity (AgAbp1): 197
- SPOT peptide array binding signal intensity (AgBbc1): 15.2
- SPOT peptide array binding signal intensity (AgBem1-D1): 16
- SPOT peptide array binding signal intensity (AgBzz1-D1): 195
- SPOT peptide array binding signal intensity (AgBzz1-D2): 111
- SPOT peptide array binding signal intensity (AgCyk3): 1
- SPOT peptide array binding signal intensity (AgFus1): 6.5
- SPOT peptide array binding signal intensity (AgHof1): 24.2
- SPOT peptide array binding signal intensity (AgHse1): 10.5
- SPOT peptide array binding signal intensity (AgLsb1): 1
- SPOT peptide array binding signal intensity (AgLsb4): 9
- SPOT peptide array binding signal intensity (AgMyo5): ≤ 0
- SPOT peptide array binding signal intensity (AgNbp2): 8.5
- SPOT peptide array binding signal intensity (AgRvs167): 1.67
- SPOT peptide array binding signal intensity (AgSho1): 3200
- SPOT peptide array binding signal intensity (AgSla1-D1-D2): 21.5
- SPOT peptide array binding signal intensity (AgSla1-D3): 8.5
- SPOT peptide array binding signal intensity (CaAbp1-D1): 64
- SPOT peptide array binding signal intensity (CaAbp1-D2): 249
- SPOT peptide array binding signal intensity (CaBbc1): 30
- SPOT peptide array binding signal intensity (CaBem1-D1): 29.5
- SPOT peptide array binding signal intensity (CaBzz1-D1): 384
- SPOT peptide array binding signal intensity (CaBzz1-D2): 162
- SPOT peptide array binding signal intensity (CaCyk3): 4
- SPOT peptide array binding signal intensity (CaFus1): 83
- SPOT peptide array binding signal intensity (CaHof1): ≤ 0
- SPOT peptide array binding signal intensity (CaHse1): 8.25
- SPOT peptide array binding signal intensity (CaLsb1): 0.5
- SPOT peptide array binding signal intensity (CaLsb4): 10.5
- SPOT peptide array binding signal intensity (CaMyo5): 10
- SPOT peptide array binding signal intensity (CaNbp2): 19.5
- SPOT peptide array binding signal intensity (CaRvs167): 6.17
- SPOT peptide array binding signal intensity (CaRvs167-3): 2.75
- SPOT peptide array binding signal intensity (CaSho1): 3190
- SPOT peptide array binding signal intensity (CaSla1-D1-D2): 1430
- SPOT peptide array binding signal intensity (CaSla1-D3): 1.5
- SPOT peptide array binding signal intensity (ScAbp1): 332
- SPOT peptide array binding signal intensity (ScBbc1): 2.5
- SPOT peptide array binding signal intensity (ScBem1-D1): 8
- SPOT peptide array binding signal intensity (ScBzz1-D1): 98.5
- SPOT peptide array binding signal intensity (ScBzz1-D2): 89
- SPOT peptide array binding signal intensity (ScCyk3): 5
- SPOT peptide array binding signal intensity (ScFus1): 8
- SPOT peptide array binding signal intensity (ScHof1): ≤ 0
- SPOT peptide array binding signal intensity (ScHse1): 30
- SPOT peptide array binding signal intensity (ScLsb1): ≤ 0
- SPOT peptide array binding signal intensity (ScLsb2): 1
- SPOT peptide array binding signal intensity (ScLsb3): ≤ 0
- SPOT peptide array binding signal intensity (ScLsb4): 12
- SPOT peptide array binding signal intensity (ScMyo3): ≤ 0
- SPOT peptide array binding signal intensity (ScMyo5): 2
- SPOT peptide array binding signal intensity (ScNbp2): 20
- SPOT peptide array binding signal intensity (ScPex13): 39
- SPOT peptide array binding signal intensity (ScRvs167): 2.33
- SPOT peptide array binding signal intensity (ScSho1): 3960
- SPOT peptide array binding signal intensity (ScSla1-D1-D2): 156
- SPOT peptide array binding signal intensity (ScSla1-D3): 28.2
- SPOT peptide array binding signal intensity (SpAbp1-D1): 872
- SPOT peptide array binding signal intensity (SpBbc1): 6.5
- SPOT peptide array binding signal intensity (SpBzz1-D1): 578
- SPOT peptide array binding signal intensity (SpBzz1-D2): 1.25
- SPOT peptide array binding signal intensity (SpCyk3): 5
- SPOT peptide array binding signal intensity (SpHof1): 1490
- SPOT peptide array binding signal intensity (SpHof1-2): 1710
- SPOT peptide array binding signal intensity (SpHof1-3): 1310
- SPOT peptide array binding signal intensity (SpHse1): 37.5
- SPOT peptide array binding signal intensity (SpLsb1): 1
- SPOT peptide array binding signal intensity (SpLsb4): 17
- SPOT peptide array binding signal intensity (SpMyo1): 10.5
- SPOT peptide array binding signal intensity (SpNbp2): 11
- SPOT peptide array binding signal intensity (SpPex13): 5
- SPOT peptide array binding signal intensity (SpRvs167): 12.3
- SPOT peptide array binding signal intensity (SpSla1-D1-D2): 844
- SPOT peptide array binding signal intensity (SpSla1-D3): 0.5
